# Source: PubChem BioAssay
# Compounds with a hit are over-represented: about 3.5% of the library has one in this group of screens.
# GPR151 ag – activates the human receptor GPR151; PathHunter beta-arrestin GPR151 cells, luminescence; AID 1508602; 1% of 650,000 active; Q8TDV0; activation, % at 11.2 µM; in the data active means activation above about 4.9%;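 further: 0% = median of compound wells and 100% = cells with positive control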
# TEAD-YAP inh – TEAD-YAP interaction inhibition | HEK-TIYL cells, TEAD-Gal4/YAP UAS-luciferase luminescence | inhibition, % at 9.12 µM | 1.4% of 640,000 active | AID 1259422; in the data active means inhibition above about 32%;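 further: 0% = median of test compound wells and 100% = reference inhibitor wells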
# MITF inh – human MITF inhibition, primary screen | O75030 | AlphaScreen MITF homodimerization, bead proximity signal | inhibition, % at 2.6 µM | 0.91% of 650,000 active | AID 1259374; in the data active means inhibition above about 50%;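 further: 0% = vehicle wells with protein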
# Target sequence (O75030 whole entry, looked up): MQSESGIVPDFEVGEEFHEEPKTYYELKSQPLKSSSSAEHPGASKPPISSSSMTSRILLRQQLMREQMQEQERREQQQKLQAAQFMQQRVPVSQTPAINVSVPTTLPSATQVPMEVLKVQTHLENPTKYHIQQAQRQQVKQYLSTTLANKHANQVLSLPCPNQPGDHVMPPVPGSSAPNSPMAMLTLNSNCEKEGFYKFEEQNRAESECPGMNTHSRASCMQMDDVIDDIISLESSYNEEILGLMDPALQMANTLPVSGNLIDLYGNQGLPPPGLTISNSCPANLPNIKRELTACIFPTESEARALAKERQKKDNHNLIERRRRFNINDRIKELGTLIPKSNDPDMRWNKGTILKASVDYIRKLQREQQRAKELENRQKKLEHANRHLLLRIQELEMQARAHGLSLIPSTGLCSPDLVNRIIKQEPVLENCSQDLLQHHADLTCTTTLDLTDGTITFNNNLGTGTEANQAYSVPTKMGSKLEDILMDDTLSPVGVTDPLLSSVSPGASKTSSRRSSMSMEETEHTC
# FBW7 act – activators of human E3 ligase FBW7; AlphaScreen FBW7–phospho-cyclin E peptide binding, activator screen; normalized activity (activation), % at 26.1 µM; Q969H0; 0.13% of 650,000 active; AID 1259310; in the data active means normalized activity above about 1.9%;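 further: purified mutant Fbw7 with reduced substrate affinity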
# * = called active by the depositor.
SMILES,GPR151 ag,TEAD-YAP inh,MITF inh,FBW7 act
COC(=O)c1ccc(Nc2cc(C)nc3ccc(OC)cc23)cc1,-1.5,36.0*,20.3,0.2
CCCCC(=O)Nc1ccc(-c2nc3cccnc3s2)cc1,-1.5,7.3,4.3,0.2
O=C(Nc1ccccc1[N+](=O)[O-])c1cccc(S(=O)(=O)Nc2ccc(Cl)cc2)c1,1.4,3.0,-4.7,0.0
CN(CC(=O)Nc1ccc(Cl)cc1)C(=O)CCl,0.2,71.4*,-13.0,-0.1
CCOC(=O)c1c(NC(=O)C2C3C=CC(C3)C2C(=O)O)sc2c1CC(C)CC2 (stereo not given),-0.3,36.9*,-3.8,-0.4
CCN(CC)Cc1c(O)ccc2c1O/C(=C\c1ccccc1F)C2=O,2.9,3.7,-4.3,-0.1
O=C(Cc1n[nH]c(=O)c2ccccc12)OCC(=O)c1ccc2c(c1)OCCO2,-2.1,49.6*,2.7,0.0
COc1cc2c(cc1OC)C(=O)NC1(CCCC1)C2,2.1,-0.3,-2.0,0.4
COc1ccc(S(=O)(=O)NCC(c2ccc3c(c2)CCN3C)N2CCN(C)CC2)cc1 (stereo not given),-0.3,8.4,-6.5,-0.1
COc1ccc(C(CC(=O)O)NC(=O)COc2cc(C)ccc2C)cc1OC (stereo not given),-0.8,5.1,3.4,2.9*
COc1ccc2c(c1)cc(C)c1nn(CC(=O)NCc3cccs3)c(=O)n12,-0.4,3.6,11.6,0.4
O=C(COc1ccccc1F)N1CCOC(c2ccccc2)C1 (stereo not given),4.5,12.4,-3.3,-0.1
CCN(CC)C(=O)C1c2cc(OC)c(OC)cc2C(=O)N(C)C1c1ccccc1F (stereo not given),-0.4,-0.6,8.6,0.0
CCOc1ccc(C(=O)Oc2ccc(-c3nc4ccc(C)cc4s3)cc2)cc1Br,-1.1,37.0*,17.3,0.1
O=C(Nc1ccc2[nH]ncc2c1)c1cc(O[C@H]2CCNC2)ccn1,0.7,43.1*,10.7,0.0
Cc1csc(NC(=O)c2cc3c(s2)CCC(C)C3)n1 (stereo not given),-5.8,74.4*,-3.2,-0.1
O=[N+]([O-])c1ccc2ncnc(Nc3ccc(F)cc3F)c2c1,0.4,35.2*,-6.8,-0.1
C=CCn1c(SCc2cccc(C)c2)nc2c1c(=O)[nH]c(=O)n2C,-0.5,44.6*,-7.5,-0.3
COCCCNCc1c(C(=O)O)n(Cc2cc(C)ccc2C)c2ccccc12,-0.2,-4.8,45.1,-0.4
Cc1nc(NC(=O)COc2ccc(Cl)cc2Cl)sc1C,-7.3,74.0*,6.6,-0.3
CCOC(=O)c1c(NC(=O)c2cc(OC)c(OC)c(OC)c2)sc(C(=O)Nc2cccc(C(F)(F)F)c2)c1C,2.9,8.9,16.9,0.7
CN1CCN(CCCOc2cc(Cl)ccc2Cl)CC1,-1.6,-11.0,6.7,0.1
O=C(NCC(c1cccs1)N1CCOCC1)c1ccc([N+](=O)[O-])o1 (stereo not given),1.0,54.8*,3.2,-0.1
CCOC(=O)CSc1nnc(NC(=O)c2ccc(C(C)(C)C)cc2)s1,-0.4,12.6,11.0,0.2
COc1ccc(/C=C2\SC(=O)N(CCC(=O)O)C2=O)c(OC)c1,0.4,63.9*,10.4,-0.2
SMILES,GPR151 ag,TEAD-YAP inh,MITF inh,FBW7 act
COc1ccc(-c2nnc(SCc3ccc(Cl)cc3)n2N)cc1,-0.6,2.5,10.2,0.1
COc1cc(C(=O)c2cc(Cl)ccc2N)cc(OC)c1OC,0.3,51.9*,11.8,-0.3
O=C(O)c1cccc(-c2cnc(NCCCc3ccccc3)c3nccn23)c1,-0.7,-3.0,-24.8,0.3
O=[N+]([O-])c1c(NCCCO)cc(NC2CCCCCC2)c2nonc12,0.0,1.3,11.8,0.1
Cn1nccc1Nc1nc(NC2CC2)c2ncn(-c3ccccc3)c2n1,-2.5,40.4*,5.9,0.0
Cc1cccc(C)c1NC(=O)CSc1nnc(C2CC2)n1CC1CCCO1 (stereo not given),-1.5,4.1,-8.5,-0.1
c1ccc2c(c1)nc(NCc1ccncc1)c1nc3ccccc3n12,0.8,3.5,0.5,-0.1
CCCCc1ccc(C(=O)Nn2c(-c3ccncc3)nc3ccccc3c2=O)cc1,2.1,6.7,-5.1,-0.1
COC(=O)c1ccc(S(=O)(=O)N2CCC(c3nc4ccc(C)cc4[nH]3)CC2)cc1,1.7,8.8,-17.9,-0.3
Cc1cccc(-n2ncc3c(N4CCOCC4)ncnc32)c1,-6.7,93.3*,-1.3,0.0
CCOc1ccccc1NC(=O)C(C)Oc1ccccc1 (stereo not given),0.3,-0.8,-13.1,0.0
Cc1[nH]ncc1-c1ccc2cnc(Nc3ccc(-n4cnc(N5CCOCC5)n4)cc3)nc2c1,0.5,85.2*,18.3,0.0
COc1cc(Nc2nc(Nc3ccc4ncccc4c3)nc3c2ncn3-c2ccsc2)cc(OC)c1OC,-1.4,32.4*,8.1,0.1
CCOC(=O)c1ccc(COC(=O)c2ccccc2NC)cc1,-1.0,-9.0,-9.1,2.2*
COc1ccccc1COCC(O)CNC(C)(C)C (stereo not given),0.8,10.2,38.5,-0.1
COc1ccccc1N=C1SCCN1C(=O)c1ccc([N+](=O)[O-])o1,-1.0,4.3,3.2,2.2*
COCCn1c(C)cc(/C=C2\C(=O)NC(=O)N(Cc3ccco3)C2=O)c1C,0.4,-6.1,29.0,-0.2
COC(=O)c1cc(OC)c(OC)cc1NC(=S)N1CCN(c2ncccn2)CC1,-0.1,-10.4,10.2,-0.1
O=C(CCn1nnc2ccccc21)N/N=C\c1cc([N+](=O)[O-])ccc1O,0.7,10.1,42.0,-0.3
O=[N+]([O-])c1ccc(Cc2nnc(-c3ccc(Cl)cc3Cl)o2)cc1,-0.2,51.7*,11.2,0.4
CC(=O)N=c1c(=O)c2c(c(=O)c1=Nc1ccccc1)NON2,-5.3,14.1,-0.5,-0.7
COc1ccc(CC(=O)Nc2ccc(Cl)cc2C(=O)O)cc1,-2.1,0.7,2.7,0.1
COc1cccc(C(=O)NC(=S)Nc2ccccn2)c1,-2.0,36.2*,3.1,0.0
COc1ccc(C(=O)Nc2nnc(CC(=O)N/N=C\c3ccc(O)cc3O)s2)cc1,0.3,1.9,-12.5,-0.1
COc1cc(-c2cnc3ccc(NCc4cccs4)nn23)ccc1O,0.2,40.5*,-0.2,0.1
SMILES,GPR151 ag,TEAD-YAP inh,MITF inh,FBW7 act
C(=C\c1ccccc1)/CN1CCc2nnc(C3CCCO3)n2CC1 (stereo not given),0.0,-7.7,-15.8,0.0
Cc1cccc(Cn2c(NCCO)nc3c2c(=O)n(C)c(=O)n3C)c1,-0.5,42.3*,7.4,-0.1
CN(CCC#N)c1ccc(/C=C(\C#N)c2ccccn2)cc1,-4.5,48.7*,-1.0,0.0
O=C1NC2(CCCC2)N=C1c1cccc(F)c1,-0.3,2.4,-7.3,0.7
Cc1ccc(NS(=O)(=O)c2c(C)noc2C)c(C)c1,0.1,6.2,-6.9,0.4
C=CCN(CC=C)Cc1cc(O)c(CN(CC=C)CC=C)cc1O,0.4,-7.7,53.2*,0.0
c1ccc2[nH]c(CNc3nc(N4CCOCC4)nc4c3ncn4C3CCCCC3)nc2c1,-0.1,74.1*,0.5,0.0
CCC(CO)Nc1ccc2ncc(-c3ccc(C)cc3)n2n1 (stereo not given),-0.4,24.5,14.4,-0.5
